S2 tox – reduces viability in counter-screen for ATXN expression inhibitors; S2 cells (HEK-293 line with an ATXN2-luciferase reporter) viability, CellTiter-Fluor protease fluorescence, 24 h; Potency, µM (doses to about 56.7 µM), actives largely listed as cytotoxic; actives 0.49% (n = 400,000); AID 651635; also: nearly all actives have a fitted effect of over 40% in size
TGFb SMAD3 inh – inhibitors of TGF-b signaling; actives 1.2% (n = 410,000); HepG2 CAGA-GFP TGF-b/SMAD3 reporter, GFP fluorescence, 18 h; TGF-beta stimulated, 500 pg/mL final; Potency, µM (series often up to 46.1 µM), without a hit: at the highest dose activity, negative = inhibition, most hits filed as inhibitors; also: % is scaled to controls: 0 for no effect and ±100 for the full control effect; nearly all actives have a fitted effect of over 65% in size
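Per well, imaged GFP fluorescence of HEPG2 CAGA-GFP cells gives the signal; cells get compound, then TGF-beta (500 pg/mL final), 18 h at 37 degrees C; %Activity versus -TGF-beta and +DMSO controls.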
HepG2 viability – counter-screen for TGF-b inhibitors: cytotoxicity in HepG2 cells | HepG2 CAGA-GFP viability, ATP luminescence, 18 h | Potency, µM (highest dose often 46.1 µM), for inactives: at the top dose activity change, negative = cytotoxicity, usual class: cytotoxic | actives 0.76% (n = 410,000)
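HepG2 CAGA-GFP cells (1000/well, DMEM with 1% FBS) received compound, then TGF-beta at 500 pg/mL final, and were incubated 18 hours at 37 degrees C. Viability was read by CellTiter-Glo luminescence. Media-only wells were set as complete cell-killing and DMSO as no toxicity.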
ATXN2 expr inh – reduces ATXN2 reporter expression in HEK-293 cells | Potency, µM (series often up to 57 µM), inactives show at the highest dose activity change, negative = inhibition, hits mostly inhibitors | AID 1745845 | actives 0.72% (n = 360,000) | HEK-293 ATXN2-luciferase reporter, luminescence, 24 h; also: % is scaled to controls: 0 for no effect and ±100 for the full control effect; nearly all actives have a fitted effect of over 55% in size
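qHTS (up to 57 uM final) was run with 24 h compound exposure of reporter cells at 37 °C. Each well was multiplexed: SteadyGlo luminescence measured ATXN2-luciferase expression after a fluorogenic Gly-Phe-AFC viability readout (25 uM final).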
* marks the source's active call; other numbers are inactive results; i = inactive; ? = inconclusive; / = no result shown; ! = not confirmed by another sample; [ ] = remark or other dose. In the library only some 2.3% were active in any assay of this set; here they are far more common. Calls follow the shape of the dose curve; as a rule, active = well fitted curve in the direction sought with a large enough effect; inconclusive = small, poorly fitted or top-dose-only effect, or another doubt; inactive = no such curve, though single readings can be large; an effect the other way counts as inactive or inconclusive. Potency is read from the fitted curve at half-maximal effect.

SMILES | S2 tox | TGFb SMAD3 inh | HepG2 viability | ATXN2 expr inh
COc1ccc(CCNc2oc(COc3ccc(F)cc3)nc2C#N)cc1 | i | 15.8µM* | -42.9% | -3.7%
NC(=S)N/N=C/c1ccc(-c2cc(Cl)cc(Cl)c2)o1 | ? | ? | -27.7% | -7.6%
Cc1ccnn1CC(=O)N1CCOc2c(cc(-c3csc4ccccc34)cc2OC2CCOC2)C1 (centres undefined) | i | / | / | /
COc1cccc(NC(=S)NNC(=O)c2ccccc2OC(F)F)c1 | i | -5.4% | -17.9% | 16.8%
CCc1ccc(OCCNc2cc(N3CCNC(C)C3)ccc2[N+](=O)[O-])cc1 (centres undefined) | i | ? | 11.2µM* | ?
COc1cccc(CN2CCC3(CCC(CNC(=O)c4cc(C)nn4C)O3)CC2)c1OC (centres undefined) | i | / | / | /
CCc1ccc(-c2cn3nc(C)c(C)nc3n2)cc1 | / | -13.2% | -7.1% | 5.01µM*
C(=C1C=c2ccccc2=C1)c1ccc(N=Nc2ccc(C=C3C=c4ccccc4=C3)cc2)cc1 | / | -4.1% | -12.4% | /
COc1cc(-c2nc(-c3ccc(NC(=O)c4ccc5c(c4)OCO5)cc3)no2)cc(OC)c1OC | 31.6µM* | ? | -56.8% | ?
CN(C)CCCNc1cc(C(C)(C)C)nc2c(-c3ccc(Cl)cc3)cnn12 | / | 22.4µM* | -103.1% | ?
COc1ccccc1-c1cn[nH]c1-c1ccc(OCc2ccc(F)cc2)cc1O | i | ? | -34.8% | -14.5%
CN(C)c1ccc(N=Nc2cccc(F)c2)cc1 | i | -10.9% | -25.6% | 68.4%
C[C@@H]1CN(Cc2ccc3c(c2)CN(Cc2cccn2-c2ccc(Cl)cn2)CCO3)C[C@H](C)O1 | i | / | / | /
COc1ccc(C[C@H]2CN3C(=NC[C@@H]3Cc3ccc(O)cc3)N2C[C@H](C)NC(=O)c2ccc(C)c(Br)c2)cc1 | 22.4µM* | 22.4µM* | 17.8µM* | ?
CCCCCCCC/C=C/C(=O)O | i | / | / | 11.0%
CS(=O)(=O)c1ccc(-c2cnc(N)c(C(=O)Nc3ccccc3)n2)cc1 | / | / | / | -11.7%
COc1ccc(-n2c(-c3ccc(Cl)cc3)cc3c2CC(C)(C)CC3=O)c(OC)c1 | ? | 17.8µM* | -50.2% | ?
CCOc1ccc(C(=O)NCCn2cc(SCC(=O)Nc3ccccc3)c3ccccc32)cc1 | ? | 10µM* | -14.2% | ?
COc1cccc(C(=O)Nc2nc(-c3nnn(-c4cc(C)ccc4C)c3C)ns2)c1 | i | -14.6% | -11.6% | 8.2%
CC1CC(C)CN(C(C(=O)NC2CCCCC2)c2ccnc3ccccc23)C1 (centres undefined) | ? | ? | -16.1% | -24.2%
Cc1cnc(Nc2cccc(CN3CCOCC3)c2)nc1Nc1cccc(S(=O)(=O)NC(C)(C)C)c1 | / | / | / | 8.2%
Cc1nc2cc(NC(=O)C3CC34CCN(Cc3ccc(O)c(Cl)c3)CC4)ccc2s1 (centres undefined) | i | / | / | /
Cc1ccccc1OCc1occc1C(=O)Nc1cccc(-n2cnnn2)c1 | i | 14.1µM* | -31.5% | /
COc1ccc(/C=C2\C=Cc3ccccc32)cc1OC | / | -17.2% | -17.1% | /
Cc1ccc(C(=O)N/C(=C\c2ccc(-c3ccc(Br)cc3)o2)C(=O)NCCCN(C)C)cc1 | 31.6µM* | 7.08µM* | 4.47µM* | 10µM*
SMILES | S2 tox | TGFb SMAD3 inh | HepG2 viability | ATXN2 expr inh
COCCn1c2c([n+](Cc3cnccn3)c1C)C(=O)c1ccccc1C2=O | / | / | / | 0.0544µM*
CCC(C(=O)O)C1CCC(C)C(C(C)C(O)C(C)C(=O)C(CC)C2OC3(C=CC(O)[C@@]4(CC[C@](C)(C5CC[C@@](O)(CC)C(C)O5)O4)O3)C(C)CC2C)O1 (some centres undefined) | / | / | / | 7.69µM*
CC(C)N1CCN(C(=O)c2ccc([N+](=O)[O-])cc2)CC1 | i | -18.7% | 11.2µM* | /
COc1ccccc1C1CN(Cc2cnn(C)c2C)Cc2ccccc2O1 (centres undefined) | i | / | / | /
COc1ccccc1-c1sc2cc3c(cc2c1-c1ccc(OCCN2CCCCC2)cc1)OCO3 | ? | ? | 10µM* | ?
O=Cc1ccc(/C=C2\C=Cc3ccccc32)cc1 | / | 3.55µM* | -62.4% | /
CCCCCCCCN1C(=O)[C@H](CC(=O)N2CCN(C(=O)OCC)CC2)C[C@@]2(C(=O)OC)CCCCC=C12 | ? | / | / | 0.0%
CCOC(=O)C1CCCN(C(=O)c2ccc3c(c2)C(C)(C)CCC3(C)C)CC1 (centres undefined) | i | 14.1µM* | -39.2% | 0.0%
O=S1(=O)CCC(NC(=S)SCCOc2ccccc2)C1 (centres undefined) | ? | 20µM* | -39.9% | -17.7%
COc1ccc2[nH]c3c(N4CC(C)OC(C)C4)ncnc3c2c1 (centres undefined) | i | 0.3% | -0.9% | -31.1%
Oc1c(CN2CCN(c3ccccn3)CC2)cc(Cl)c2cccnc12 | i | ? | -51.7% | ?
COc1cc(-c2ccc(C(F)(F)F)cn2)cc2c1OCCN(S(=O)(=O)C[C@]13CC[C@H](CC1=O)C3(C)C)C2 | i | / | / | /
C#CC(=O)N(c1cc(OC)ccc1OC)C(C(=O)NC1CCCC1)c1cccs1 (centres undefined) | 31.6µM* | ? | -83.4% | ?
O=C(CBr)c1ccc(Oc2ccc(C(=O)C[n+]3cccc(Br)c3)cc2)cc1 | / | -7.3% | -4.2% | /
CC(C)CN(CC(C)C)c1ccc(/C=C/c2nc3ccccc3s2)cc1 | / | -21.7% | -18.7% | /
COc1ccc(C(=O)c2sc(Nc3ccccc3)nc2N)cc1OC | / | 12.6µM* | -13.0% | ?
Cc1ccc(N=Nc2c(C)[nH]n(C(N)=S)c2=O)cc1 | i | -14.8% | -1.4% | 27.9%
COc1ccc(C2(C(=O)NCC3Cc4cccc(-c5cccnc5)c4O3)CCCC2)cc1 (centres undefined) | i | / | / | /
CC(=C(CCOC(=O)C(C)C)SSC(CCOC(=O)C(C)C)=C(C)N(C=O)Cc1cnc(C)nc1N)N(C=O)Cc1cnc(C)nc1N | i | / | / | -15.4%
CCN1CCc2c(sc(NC(=S)NC(=O)c3cccc(F)c3)c2C(N)=O)C1 | / | 56.5% | -13.6% | /
CC(C)Cn1cnc2c(SCc3ccccc3)nc(N)nc21 | i | -7.2% | -31.2% | 15.8%
CC(C)(C)NCC(O)COc1ccccc1OCC1CCCO1 (centres undefined) | i | / | / | 13.1%
O=C(NCC1CCN(Cc2cccc(Cl)c2)CC1)Nc1ccc(Cl)cc1 | ? | ? | -85.6% | /
Oc1ccc(C[C@H]2CN([C@@H](Cc3ccccc3)CN3CCC[C@@H]3CN3C(=S)NC[C@@H]3Cc3ccccc3)C(=S)N2CC2CCCCC2)cc1 | ? | 12.6µM* | -32.8% | 0.0%
CC1(O)CC(c2ccc(Cl)cc2)=NN1C(=O)c1ccc(Cl)cc1 (centres undefined) | i | 10µM* | -41.0% | /
CCOC(=O)c1ccc(N2C(=O)c3n[nH]c(-c4cccs4)c3C2c2cccc(O)c2)cc1 (centres undefined) | 28.2µM* | 11.2µM* | -81.8% | ?
COc1ccc(OC)c(-c2cc(Cl)c3c(c2)CC(CNC(=O)c2cnn4cccnc24)O3)c1 (centres undefined) | i | / | / | /
COc1cccc(N2CCN(c3ncnc4c3[nH]c3ccc(F)cc34)CC2C)c1 (centres undefined) | 10µM* | ? | -69.9% | 3.55µM*
COc1ccc(S(=O)(=O)N2CCN(C(=O)CSC(=S)N3CCCC3)CC2)cc1 | i | ? | 15.8µM* | /
Cc1ccc(CN2CCOc3ccc(CN4CCN(CCO)CC4)cc3C2)s1 | i | / | / | /

Source: PubChem BioAssay (National Center for Advancing Translational Sciences (NCATS))
